Results filed as inconclusive are left out. Calls of active or inactive are those of the source. Calls follow the shape of the dose curve; as a rule, active = well fitted inhibition curve with a large enough effect in the repeat runs; inconclusive = weak or mixed curves; inactive = no such curve, though single readings can be large or run the other way.
Each compound was assayed against Estrogen receptor (Homo sapiens) (UniProt P03372) (assay: qHTS assay to identify small molecule antagonists of the estrogen receptor alpha (ER-alpha) signaling pathway using the BG1 cell line in the presence of 0.1 nM 17-beta-estradiol (AID 1259244; also: nearly all actives have a fitted effect of over 50% in size)). Details: VM7Luc4E2 (BG1) ERE-luciferase, antagonist mode, 0.1 nM E2, 22 h; series mostly up to 92.4 µM; activity change, negative = inhibition: at the top concentration.
Chain of Estrogen receptor (Homo sapiens) (P03372 whole entry, looked up): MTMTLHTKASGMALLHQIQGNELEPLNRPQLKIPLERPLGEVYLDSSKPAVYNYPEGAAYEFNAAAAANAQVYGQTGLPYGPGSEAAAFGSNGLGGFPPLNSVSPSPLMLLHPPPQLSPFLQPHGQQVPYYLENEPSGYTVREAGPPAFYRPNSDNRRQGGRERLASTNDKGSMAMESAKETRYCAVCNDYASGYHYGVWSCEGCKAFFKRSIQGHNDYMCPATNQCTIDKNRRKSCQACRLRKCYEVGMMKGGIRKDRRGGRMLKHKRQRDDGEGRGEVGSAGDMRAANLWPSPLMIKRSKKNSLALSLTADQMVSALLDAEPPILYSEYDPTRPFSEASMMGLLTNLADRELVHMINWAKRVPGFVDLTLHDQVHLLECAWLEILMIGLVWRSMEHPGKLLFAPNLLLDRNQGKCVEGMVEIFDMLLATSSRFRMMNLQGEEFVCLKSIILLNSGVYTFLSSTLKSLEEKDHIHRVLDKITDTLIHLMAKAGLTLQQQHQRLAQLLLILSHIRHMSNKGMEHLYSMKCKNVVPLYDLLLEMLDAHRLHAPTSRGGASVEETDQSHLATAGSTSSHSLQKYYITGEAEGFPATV
Source text: National Center for Advancing Translational Sciences [NCATS]
NIH Chemical Genomics Center [NCGC]
U.S. Environmental Protection Agency [EPA]
National Institutes of Environmental Health Sciences [NIEHS]
National Toxicology Program [NTP]
U.S. Food and Drug Administration [FDA]
Estrogen receptor (ER), a member of the nuclear hormone receptor plays an important role in development, metabolic homeostasis and reproduction. Two subtypes of ER, ER-alpha and ER-beta, have similar expression patterns with some uniqueness in both types. Endocrine disrupting chemicals (EDCs) and their interactions with steroid hormone receptors like ER causes disruption of normal endocrine function. Therefore, it is important to understand the effect of environmental chemicals in ER signaling pathway. For identifying ER antagonists, VM7Luc4E2 cell line was used to screen against Tox21 compound libraries.
VM7Luc4E2 cell line (provided by Denison MS, University of California) endogenously express full-length ER-alpha and is stably transfected with a plasmid containing four estrogen responsive elements (ERE) upstream of a luciferase reporter gene. The current screening for identification of ER-alpha inhibitors against Tox21 compound libraries used lower concentration (0.1 nM) of 17beta-Estradiol as a stimulator.
Tox21 Assay Protocol Summary:
VM7Luc4E2 cells were cultured in phenol red free assay medium containing 10% charcoal stripped FBS for 5 days prior to the assay. The cells were dispensed at 4,000 cells/well in 4 uL of assay medium into white wall/solid-bottom 1536-well plates (Corning Life Sciences, Corning, NY) using a Multidrop Combi (ThermoFisher Scientific, Waltham, MA) dispenser. After the assay plates were incubated at 37C and 5% CO2 for 24 hr, 23 nL of compounds dissolved in DMSO, positive controls or DMSO only was transferred to the assay plates by a Pintool station (Kalypsys, San Diego, CA). The transfer of compounds was followed by the addition of 1 uL of 0.1 nM (final concentration) agonist (17beta-Estradiol)/assay medium using a Flying Reagent Dispenser (FRD, Aurora Discovery, San Diego, CA). The plates were incubated at 37C and 5% CO2 for 22 hr. For luciferase reporter gene assay, 4 uL of ONE-Glo reagent (Promega Corporation, Madison, WI) was added to each well using the FRD and after 30 min incubation at room temperature luminescence intensity was measured using ViewLux plate reader (PerkinElmer, Shelton, CT).
In the case of `CC(C)=CCOc1c2occc2cc2ccc(=O)oc12`, the “activity change, negative = inhibition” value is reported as -18.7% [at 42.5 µM] (inactive). `Clc1cccc(SC2CCNCC2)n1` was tested, and the “activity change, negative = inhibition” value was 15.5% [at 42.5 µM] (inactive). `COc1nn(CSP(=S)(OC)OC)c(=O)s1` was tested, and the “activity change, negative = inhibition” value was -8.03% (inactive). For `CCCCC(O)(Cn1cncn1)c1ccc(Cl)cc1Cl` (stereo not given), the Potency was 61.1 µM (active). In the case of `O=NN1CCCCCC1`, the “activity change, negative = inhibition” value is reported as 12.8% (inactive). In the case of `CCCCNP(N)(N)=S`, the “activity change, negative = inhibition” value is reported as -5.07% (inactive). For `OCCCBr`, the “activity change, negative = inhibition” value was -7.7% (inactive). For `COC(=O)c1cncn1C(C)c1ccccc1` (stereo not given), the “activity change, negative = inhibition” value was -8.7% [at 42.5 µM] (inactive). With `C=C(C#N)CCC#N` the “activity change, negative = inhibition” value was 17.4% (inactive). `Cc1cc(=O)[nH]o1` was tested, and the “activity change, negative = inhibition” value was 0.652% (inactive). For `Brc1ccc(Oc2ccccc2)cc1`, the “activity change, negative = inhibition” value was 4.64% (inactive). In the case of `ClP(Cl)(Cl)(Cl)Cl`, the “activity change, negative = inhibition” value is reported as 0.213% (inactive). With `CN(N=O)c1ccc([N+](=O)[O-])cc1` the “activity change, negative = inhibition” value was 7.18% (inactive). With `O=C(CBr)c1ccccc1` the “activity change, negative = inhibition” value was 11.3% (inactive). With `O=NN1CCNCC1` the “activity change, negative = inhibition” value was 1.07% (inactive). `CC1Sc2c(C(=O)O)c(=O)c3cc(F)c(N4CCNCC4)cc3n21` (stereo not given) was tested, and the “activity change, negative = inhibition” value was -1.28% [at 42.5 µM] (inactive). `c1ccoc1` was tested, and the “activity change, negative = inhibition” value was 0% (inactive). With `IC(I)=C(I)I` the Potency was 27.3 µM (active). For `O=C1NCN(c2ccccc2)C12CCN(CCCOc1ccc(F)cc1)CC2`, the Potency was 7.5 µM (active). `C=CCC1([C@H](C)CCC)C(=O)NC(=O)NC1=O` was tested, and the “activity change, negative = inhibition” value was -5.4% (inactive). For `ClC=C(Cl)Cl`, the “activity change, negative = inhibition” value was -0.113% (inactive). With `C[N+](C)(C)CCCl` the “activity change, negative = inhibition” value was -0.458% (inactive). In the case of `O=C1C(=O)c2cccc3cccc1c23`, the Potency is reported as 54.4 µM (active). `C=CCOC(C)=O` was tested, and the “activity change, negative = inhibition” value was 0% (inactive). With `Brc1ccccc1` the “activity change, negative = inhibition” value was 3.6% (inactive). In the case of `CC(=O)[C@H]1CC[C@H]2[C@@H]3CC[C@H]4C[C@](C)(O)CC[C@]4(C)[C@H]3CC[C@]12C`, the “activity change, negative = inhibition” value is reported as 7.26% [at 42.5 µM] (inactive). With `N#Cc1ccc(Cl)cc1` the “activity change, negative = inhibition” value was -0.547% (inactive). For `O=S1OC[C@@H]2[C@H](CO1)[C@]1(Cl)C(Cl)=C(Cl)[C@@]2(Cl)C1(Cl)Cl` (stereo not given in full), the “activity change, negative = inhibition” value was -8.95% (inactive). In the case of `COc1c(C(C)(C)C)cc([N+](=O)[O-])c(C)c1[N+](=O)[O-]`, the “activity change, negative = inhibition” value is reported as 2.6% (inactive). `CN(C)c1ccc(N(C)C)cc1` was tested, and the Potency was 30.7 µM (active). For `CCBr`, the “activity change, negative = inhibition” value was -0.659% (inactive). In the case of `CCOc1nc(F)cc2nc(S(=O)(=O)Nc3c(Cl)cccc3Cl)nn12`, the “activity change, negative = inhibition” value is reported as -3.78% (inactive). `CC(=O)C(C)(C)C` was tested, and the “activity change, negative = inhibition” value was -8.56% (inactive). `CCOP(=S)(OCC)SCSCC` was tested, and the “activity change, negative = inhibition” value was 7.39% (inactive). `C[C@H]1CNCCc2ccc(Cl)cc21` was tested, and the “activity change, negative = inhibition” value was 14.1% [at 42.5 µM] (inactive). For `CCO[C@H]1O[C@@H]2OC3(C)CC[C@H]4[C@H](C)CC[C@@H]([C@H]1C)[C@@]24OO3`, the “activity change, negative = inhibition” value was 1.16% [at 42.5 µM] (inactive). For `Cc1ccc(N)cc1C`, the “activity change, negative = inhibition” value was -1.07% (inactive). `C=CC[C@]1(O)CC[C@H]2[C@@H]3CCC4=CC(=O)CCC4=C3C=C[C@@]21C` was tested, and the Potency was 13.3 µM (active). With `CS/C(C)=N/OC(=O)N(C)SN(C)C(=O)O/N=C(\C)SC` the “activity change, negative = inhibition” value was 7.67% (inactive). `CN1[C@@H]2CC[C@H]1CC(OC(=O)c1cc(Cl)cc(Cl)c1)C2` (stereo not given in full) was tested, and the “activity change, negative = inhibition” value was 26.1% [at 42.5 µM] (inactive).
% is scaled to controls: 0 for no effect and ±100 for the full control effect; potency is read from the fitted curve at half-maximal effect.
